HTT promoter inh: Primary qHTS for Identification of Small Molecule Inhibitors of Huntingtin Promoter Activity | 0.93% of 48,000 active | HEK293 HTT promoter firefly luciferase reporter, 24 h | Potency, µM (top dose mostly 57.5 µM), for inactives: top-dose activity change, negative = inhibition, actives largely listed as inhibitors | AID 1508623, 2021; note: potency is the fitted concentration of half-maximal effect; nearly all actives have a fitted effect of over 50% in size
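HEK293 Fluc reporter, 2,500 cells/well, 24 h pre-culture; cpds up to 57.5 uM final, 24 h 37 degrees C; Dual-Glo, 10 min RT; normalized vehicle = 0%, zero RLU = -100%.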
HTT-AS act: Primary qHTS for Identification of Small Molecule Activators of Huntingtin-Antisense Promoter Activity. HEK293 HTT-AS promoter firefly luciferase reporter, 24 h; response scale: percent change from vehicle, -100% = no light. Potency, µM (doses to about 57.5 µM), without a hit: top-dose activity change, positive = activation, actives largely listed as activators. 0.24% of 48,000 active. AID 1508624, 2021; note: potency is the fitted concentration of half-maximal effect; nearly all actives have a fitted effect of over 55% in size
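Firefly luciferase readout (Dual-Glo, 10 min RT) after 24 h, 37 °C compound exposure (final up to 57.5 uM) of HEK293 reporter cells cultured 24 h beforehand; PTC124 at 50 uM final as control inhibitor; activity scaled vehicle 0%, zero RLU -100%.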
DRV1 agonist: qHTS for Agonists of Human Resolvin D1 Receptor DRV1; AID 1346428, 2018; CHO-K1 GPR32 beta-arrestin PathHunter luminescence, 90 min; zero percent set by DMSO-only wells; 2.5% of 48,000 active; activation, % at 76.9 µM; Probable G-protein coupled receptor 32 (Homo sapiens), O75388;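 active = activation of at least 60% and not above a set upper limit, about 1 call in 100 departs from these limits; inconclusive = activation of 40% to 60%, or above that upper limit; inactive = activation under 40%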; note: 0% is about no effect
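Using DMSO wells as EC0, agonist-induced signal was taken as chemiluminescence from beta-Gal reconstituted upon beta-arrestin recruitment to GPR32 in CHO-K1 cells after 90 min compound treatment.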
NTMT1 inhibitor: Primary qHTS for Inhibitors of N-terminal methyltransferase 1 (NTMT1): MTaseGlo Assay; 2.5% of 59,000 active; AID 1645870, 2021; N-terminal Xaa-Pro-Lys N-methyltransferase 1 (Homo sapiens), Q9BV86; NTMT1 MTase-Glo SAH luminescence, purified enzyme; Potency, µM (top dose mostly 114 µM), for the others: at the highest dose activity change, negative = inhibition, most hits filed as inhibitors;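 note: potency is the fitted concentration of half-maximal effect; plate controls were DMSO vehicle for no effect and no enzyme for full effect; nearly all actives have a fitted effect of over 65% in size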
Target sequence (Q9BV86 whole entry, looked up): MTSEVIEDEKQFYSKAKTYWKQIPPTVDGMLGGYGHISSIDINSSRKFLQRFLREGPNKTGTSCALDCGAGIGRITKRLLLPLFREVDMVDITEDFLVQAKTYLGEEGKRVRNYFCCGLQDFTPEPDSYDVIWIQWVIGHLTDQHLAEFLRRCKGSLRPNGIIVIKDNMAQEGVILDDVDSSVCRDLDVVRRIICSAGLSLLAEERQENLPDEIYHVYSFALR
Sfp qHTS opt: qHTS Assay for Inhibitos of Bacillus subtilis Sfp phosphopantetheinyl transferase (PPTase): Chemistry Optimization Followup. shares compounds with NTMT1 inhibitor. purified Sfp PPTase enzyme activity, qHTS. Potency, µM (doses to about 114 µM), for the others: at the top dose activity change, negative = inhibition, usual class: inhibitors. 78% of 230 active. AID 540350, 2011
Bsub HM489 growth: qHTS for Inhibitos of Bacillus subtilis Sfp phosphopantetheinyl transferase (PPTase): Chemistry Optimization Followup in B. Subtilis HM489; B. subtilis HM489 (acpS-) growth, BacTiter-Glo, 5 h; 50% of 220 active; Potency, µM (titrated, usually from 114 µM), for the others: at the highest dose activity change, negative = inhibition, actives largely listed as inhibitors; shares compounds with NTMT1 inhibitor
Sfp gel opt: Gel-Based Assay for Inhibitos of Bacillus subtilis Sfp phosphopantetheinyl transferase (PPTase): Chemistry Optimization Followup | shares compounds with NTMT1 inhibitor | purified Sfp PPTase, gel-based product detection | Potency, µM (highest dose often 250 µM), inactives show top-dose activity change, negative = inhibition, hits mostly inhibitors | 54% of 220 active | AID 540355, 2011
Sfp inh SAR2: qHTS Assay for Inhibitors of Bacillus subtilis Sfp phosphopantetheinyl transferase (PPTase): SAR Round 2; AID 602370, 2012; 87% of 230 active; purified Sfp enzyme, PPTase activity, qHTS; shares compounds with NTMT1 inhibitor; Potency, µM (titrated, usually from 57.1 µM), for the others: top-dose activity change, negative = inhibition, actives largely listed as inhibitors
USP2 K63 confirm: Confirmation Assay for Inhibitors of Ubiquitin-specific Protease USP2a Using CHOP2 as the Reporter: K633; shares compounds with NTMT1 inhibitor; USP2 cleavage of DiUb K63-3IQF, fluorescence kinetic; Potency, µM (titrated, usually from 57.5 µM), for inactives: at the top dose activity change, negative = inhibition, usual class: inhibitors; 80% of 30 active; AID 652172, 2013
Casp6 inh: qHTS for Inhibitors of Ubiquitin-specific Protease USP2a Using CHOP2 as the Reporter: Caspase 6 Assay; shares compounds with NTMT1 inhibitor; Caspase 6 enzyme, Caspase-Glo 6 luminescence; activity change, negative = inhibition, % at 46.1 µM; 30 tested, under 10 active
HSD17B4 inh: Extended Characterization of HPGD Inhibitors: Counterscreen Against HSD17b4 | shares compounds with NTMT1 inhibitor | purified HSD17B4, estradiol/NAD+, NADH fluorescence | Potency, µM (series often up to 57.1 µM), without a hit: at the highest dose activity change, negative = inhibition, most hits filed as inhibitors | 10% of 230 active | AID 743187, 2013
ALDH1A1 inh: Extended Characterization of HPGD Inhibitors: Counterscreen Against ALDH1A1; Potency, µM (titrated, usually from 57.1 µM), for inactives: top-dose activity change, negative = inhibition, usual class: inhibitors; recombinant ALDH1A1, NADH fluorescence, propionaldehyde/NAD+; 93% of 230 active; shares compounds with NTMT1 inhibitor; AID 743195, 2013
Target sequence (P00352 whole entry, looked up): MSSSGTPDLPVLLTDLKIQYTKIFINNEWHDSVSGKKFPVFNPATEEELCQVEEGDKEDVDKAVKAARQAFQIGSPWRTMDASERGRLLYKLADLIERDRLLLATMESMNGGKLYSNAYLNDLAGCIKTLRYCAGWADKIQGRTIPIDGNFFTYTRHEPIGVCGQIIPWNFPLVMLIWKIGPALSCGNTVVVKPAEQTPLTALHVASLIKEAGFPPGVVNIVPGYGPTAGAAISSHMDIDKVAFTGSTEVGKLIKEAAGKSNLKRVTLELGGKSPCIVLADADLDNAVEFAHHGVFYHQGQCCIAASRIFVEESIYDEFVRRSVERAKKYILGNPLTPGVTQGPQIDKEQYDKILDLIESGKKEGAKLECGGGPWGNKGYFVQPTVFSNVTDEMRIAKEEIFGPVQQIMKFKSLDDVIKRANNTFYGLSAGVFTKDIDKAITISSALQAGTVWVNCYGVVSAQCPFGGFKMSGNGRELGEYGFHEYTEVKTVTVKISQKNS
NNMT inh: Counterscreen qHTS for Inhibitors of N-terminal methyltransferase 1 (NTMT1): NNMT MTaseGlo assay | shares compounds with NTMT1 inhibitor | NNMT MTase-Glo luminescence, SAH detection | Potency, µM (top dose mostly 57.1 µM), for inactives: at the top dose activity, negative = inhibition, actives largely listed as inhibitors | 10% of 120 active | AID 1645878, 2021
Starred values were filed as active, the others as inactive; ? = inconclusive; nt = no result given; [ ] = another dose, or the depositor's remark. The list is not random: actives were taken first. Their share in the collection is about 4.6%. Unless noted, calls come from the whole dose curve; as a rule, active = well fitted curve in the direction sought with a large enough effect; inconclusive = small, poorly fitted or top-dose-only effect, or another doubt; inactive = no such curve, though single readings can be large; an effect the other way counts as inactive or inconclusive.

SMILES	HTT promoter inh	HTT-AS act	DRV1 agonist	NTMT1 inhibitor	NNMT inh	others
CO[C@H]1C[C@@H]2CC[C@@H](C)[C@@](O)(O2)C(=O)C(=O)N2CCCC[C@H]2C(=O)O[C@H]([C@H](C)C[C@@H]2CC[C@@H](OCCO)[C@H](OC)C2)CC(=O)[C@H](C)/C=C(/C)[C@@H](O)[C@@H](OC)C(=O)[C@H](C)C[C@H](C)/C=C\C=CC=C1C	nt	nt	nt	13%	nt
FC(F)(F)c1cc(-c2ccc(CNc3nc(-c4ccncc4)nc4ccccc34)cc2)ccn1	nt	nt	nt	5%[57.5 µM]	nt
Cc1cc(F)ccc1S(=O)(=O)Nc1cnccc1C(=O)Nc1nc(-c2ccccc2)cs1	nt	nt	nt	18%	nt	USP2 K63 confirm=1.9µM*;Casp6 inh=3
Cc1ccc(NS(=O)(=O)c2ccc(C(=O)Nc3nc(-c4ccccc4)cs3)cc2)cc1	nt	nt	nt	7%	nt
COc1ccc2cc3c(NC(=O)c4ccco4)nn(C)c3nc2c1	nt	nt	nt	-11%[57.5 µM]	-12%
O=C(/C=C/c1cccc(S(=O)(=O)Nc2ccccc2)c1)NO	nt	nt	nt	9%	nt
COc1cccc(OCCCN)c1-c1cc(Nc2cnc(C#N)cn2)n[nH]1	nt	nt	nt	8.9µM*	-11%
CN(C)c1ccc2nc(NC(=S)N3CCN(c4cccc(C(F)(F)F)c4)CC3)sc2c1	nt	nt	nt	13%[57.5 µM]	nt	Sfp qHTS opt=?;Bsub HM489 growth=?;Sfp gel opt=20µM*;Sfp inh SAR2=10µM*;HSD17B4 inh=?;ALDH1A1 inh=9.6µM*
COc1ccc(C(=O)N(CCC(C)C)Cc2nc(C)c(C)n2Cc2ccccc2C)c(OC)c1	nt	nt	nt	2%[57.5 µM]	nt
Cc1cc(C)nc(NC(=S)N2CCN(C3=Nc4ccccc4Oc4ccccc43)CC2)c1	nt	nt	nt	50µM*	nt	Sfp qHTS opt=3.3µM*;Bsub HM489 growth=?;Sfp gel opt=?;Sfp inh SAR2=5.1µM*;HSD17B4 inh=-17%;ALDH1A1 inh=24µM*
O=C([C@@H](Cc1ccc(O[S+](=O)([O-])c2ccccn2)cc1)N[S+](=O)([O-])c1cccc2cccnc12)N1CCN(c2ccccc2)CC1	nt	nt	nt	3%	nt
CCOc1ccc(Nc2ncnc3c2nc2n3CCCC2)cc1	-10%	?	12	?	nt
CC(NC(=O)Cn1c(=O)oc2cc(S(=O)(=O)N3CCCCCC3)ccc21)c1ccccc1 (stereo not given)	-14%	-3%	-24	-18%	nt
O=S(=O)(Nc1cc(F)ccc1F)c1ccc2[nH]c3c(c2c1)CCCCC3	?	-26%	40	?	nt
O=C(Nc1ccc(S(=O)(=O)Nc2nccs2)cc1)c1ccc2ccccc2c1	nt	nt	nt	?	nt	USP2 K63 confirm=3.9µM*;Casp6 inh=-26
CCc1ccc(Sc2cc(C(=O)NCc3cccc(OC)c3)c3ccccc3n2)cc1	?	-44%	6	-22%	nt
C=C1C(=O)OC2C(OC(=O)C=C(C)C)C(C)=C3C(=O)C=C(C)C3C(O)C12 (stereo not given)	nt	nt	nt	-15%[29.8 µM]	nt
O=C(O)CC1CCC(c2ccc(-c3ccc4nc(C(=O)NCc5ccc(OC(F)(F)F)cc5)cn4c3)cc2)CC1 (stereo not given)	nt	nt	nt	5%[57.5 µM]	nt
Cc1ccnc(C(=S)N2CCN(c3cccc(C(F)(F)F)c3)CC2)c1	nt	nt	nt	-2%	nt	Sfp qHTS opt=?;Bsub HM489 growth=?;Sfp gel opt=6%;Sfp inh SAR2=?;HSD17B4 inh=-7%;ALDH1A1 inh=17µM*
CC(Nc1ccc([S+](=O)([O-])Nc2nccs2)cc1)c1ccccc1 (stereo not given)	nt	nt	nt	6%	nt
COc1cc(Br)c(S(=O)(=O)Nc2ccc(C(F)(F)F)c(O[C@@H]3CCN(C)C3)c2)cc1OC	nt	nt	nt	4%[57.5 µM]	nt
COc1c/c(=C2\C=c3ccccc3=N2)[nH]/c1=C/c1[nH]c(C)cc1C	nt	nt	nt	nt	?
COc1ccc(C(=O)COC(=O)CCCC(=O)Nc2ccc(C(C)=O)cc2)cc1	66%	?	19	20%	nt
FC(F)(F)c1cccc(N2CCN(C(=S)Nc3cc4ccccc4cn3)CC2)c1	nt	nt	nt	nt	nt	Sfp qHTS opt=47µM*;Bsub HM489 growth=-1%;Sfp gel opt=16µM*;Sfp inh SAR2=13µM*;HSD17B4 inh=24µM*;ALDH1A1 inh=15µM*
FC(F)(F)c1cccc(CSc2nc3ncc(Br)cc3[nH]2)c1	nt	nt	nt	-4%	nt

Bioassay records (PubChem BioAssay)
